Reference: the supplement of paper PMC10127200
Counter-ions that a name gives are not always drawn.

The compounds below were run on 786-O (assay: Euclidean distance of Cell Painting phenotypic profile (signed KS, 77 features) to DMSO centroid (dimensionless distance); 5 or 10 uM (library dependent); higher = stronger phenotypic change vs DMSO (phenoactivity)). Conditions: 48 h.
Outline: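 Library compounds were applied at 10 or 5 uM, depending on the library, with 0.1% DMSO final, for 48 h to five cancer lines and a healthy fibroblast line. After staining, cells were imaged confocally at 20X across 9 fields per well, and Harmony extracted 77 features, each scored as a signed Kolmogorov-Smirnov statistic against vehicle wells on the same plate. Phenoactivity is the Euclidean distance between each profile and the median vehicle profile, with profiles first plate-position corrected, correlation-weighted and averaged over replicates at the top dose.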
O=C(O)c1cc(/N=N/c2ccc(S(=O)(=O)Nc3ccccn3)cc2)ccc1O [Sulfasalazine] showed an Euclidean distance of 1.02.
Work on CO[C@H]1C[C@H](O[C@@H]2/C(C)=C/C[C@@H]3C[C@@H](C[C@]4(CC[C@H](C)[C@@H](C5CCCCC5)O4)O3)OC(=O)[C@@H]3C=C(C)/C(=N/O)[C@H]4OC/C(=C\C=C\[C@@H]2C)[C@]43O)O[C@@H](C)[C@@H]1O [Selamectin] yielded an Euclidean distance of 1.94.
Cc1cc(C(C)Nc2ccccc2)c2nc(N3CCOCC3)cc(=O)n2c1 (stereo not given) showed an Euclidean distance of 1.4.
Compound CC(C)N1CCN(Cc2cnc(-c3cc(-c4cccc5[nH]ccc45)cc4[nH]ncc34)o2)CC1 has an Euclidean distance of 3.29.
For COc1ccc(C2=N[C@@H](c3ccc(Cl)cc3)[C@@H](c3ccc(Cl)cc3)N2C(=O)N2CCNC(=O)C2)c(OC(C)C)c1 [Nutlin-3], the Euclidean distance was 1.4.
With CN(C)c1ccc(O)c2c1C[C@H]1C[C@H]3[C@H](N(C)C)C(O)=C(C(N)=O)C(=O)[C@@]3(O)C(O)=C1C2=O [Minocycline HCl] the Euclidean distance was 1.46.
For Oc1cccc(O)c1 [Resorcinol], the Euclidean distance was 1.3.
In the case of CCOC(=O)[C@H](CCc1ccccc1)N[C@@H](C)C(=O)N1[C@H](C(=O)O)C[C@H]2CCCC[C@@H]21 [Trandolapril], the Euclidean distance is reported as 1.34.
C=CC(=O)Nc1cc(Nc2nccc(-c3cn(C)c4ccccc34)n2)c(OC)cc1N(C)CCN(C)C [Osimertinib (AZD9291)] gave an Euclidean distance of 4.93.
For Cc1ccc(CNc2ncnc3ccc(-c4ccc(CO)o4)cc23)o1, the Euclidean distance was 1.8.
O=C(O)CC[C@H]1CC[C@@](c2cc(F)ccc2F)(S(=O)(=O)c2ccc(Cl)cc2)CC1 was tested, and the Euclidean distance was 1.76.
Work on O=c1[nH]cc(F)c(=O)[nH]1 [Fluorouracil (5-Fluoracil. 5-FU)] yielded an Euclidean distance of 1.5.
In the case of C[N+]1(C)[C@@H]2C[C@@H](OC(=O)C(O)(c3cccs3)c3cccs3)C[C@H]1[C@@H]1O[C@@H]12 [Tiotropium Bromide hydrate], the Euclidean distance is reported as 1.26.
With Cc1onc(-c2c(F)cccc2Cl)c1C(=O)N[C@@H]1C(=O)N2[C@@H]1SC(C)(C)[C@@H]2C(=O)O [Flucloxacillin sodium] the Euclidean distance was 1.14.
Work on Cc1csc(-c2nnc(Nc3ccc(Oc4ncccc4-c4ccnc(N)n4)cc3)c3ccccc23)c1 yielded an Euclidean distance of 3.06.
For COc1cc2c(cc1OC)[C@H]1C[C@@H](OC(=O)[C@@H](N)C(C)C)[C@H](CC(C)C)CN1CC2 [Valbenazine tosylate], the Euclidean distance was 0.826.
FC(F)c1nc2ccccc2n1-c1nc(N2CCOCC2)nc(N2CCOCC2)n1 was tested, and the Euclidean distance was 2.56.
Work on COc1ccc(-c2ccc3cc(C(=O)O)ccc3c2)cc1C12CC3CC(CC(C3)C1)C2 [Adapalene] yielded an Euclidean distance of 1.76.
COc1cc2ncnc(Nc3cccc(Cl)c3F)c2cc1OC(=O)N1CCN(C)C[C@H]1C was tested, and the Euclidean distance was 1.15.
Nc1ccc(S(=O)(=O)Nc2ncccn2)cc1 [Sodium sulfadiazine] showed an Euclidean distance of 1.29.
With CC(C)COCC(CN(Cc1ccccc1)c1ccccc1)N1CCCC1 (stereo not given) [Bepridil hydrochloride] the Euclidean distance was 1.64.
Oc1nc(-c2ccc(C(F)(F)F)cc2)nc2c1CSCC2 gave an Euclidean distance of 0.915.
Compound CCn1cc(C(=O)O)c(=O)c2cc(F)c(N3CCN(C)CC3)cc21 [Pefloxacin Mesylate] has an Euclidean distance of 1.56.
Compound COc1ccc2[nH]cc(CCNC(C)=O)c2c1 [Melatonin] has an Euclidean distance of 0.969.
For Cc1ccc(C(=O)Nc2ccc(CN3CCN(C)CC3)c(C(F)(F)F)c2)cc1C#Cc1cnc2cccnn12, the Euclidean distance was 4.62.
CNC(=O)c1cc(Oc2ccc(NC(=O)Nc3ccc(Cl)c(C(F)(F)F)c3)cc2)ccn1 [Sorafenib] gave an Euclidean distance of 2.08.
With O=C(CCCCCN1C(=O)c2cccc3cccc(c23)C1=O)NO [Scriptaid] the Euclidean distance was 3.19.
For CCCNS(=O)(=O)Nc1ncnc(OCCOc2ncc(Br)cn2)c1-c1ccc(Br)cc1 [Macitentan], the Euclidean distance was 1.36.
Compound CCC1=C[C@@H]2CN(C1)Cc1c([nH]c3ccccc13)[C@@](C(=O)OC)(c1cc3c(cc1OC)N(C)[C@H]1[C@@](O)(C(=O)OC)[C@H](OC(C)=O)[C@]4(CC)C=CCN5CC[C@]31[C@@H]54)C2 [Vinorelbine Tartrate] has an Euclidean distance of 3.19.
O=C(NC1CCOCC1)c1ccc(-c2cc(-c3c[nH]nc3-c3ccccn3)ccn2)cc1 gave an Euclidean distance of 1.22.
With CC(C)c1ccc(NC(=O)Cn2cnc3c2c(=O)n(C)c(=O)n3C)cc1 the Euclidean distance was 1.03.
COc1ccccc1S(=O)(=O)Nc1ccc2c(c1)CN(C)C(=O)N2 was tested, and the Euclidean distance was 1.98.
With O=C(O)COCCN1CCN(C(c2ccccc2)c2ccc(Cl)cc2)CC1 (stereo not given) [Cetirizine DiHCl] the Euclidean distance was 1.09.
Nc1ccc(-c2ccc3ncc4ccc(=O)n(-c5cccc(C(F)(F)F)c5)c4c3c2)cn1 [Torin 2] was tested, and the Euclidean distance was 5.09.
Work on O=C1OC(c2ccc(O)cc2)(c2ccc(O)cc2)c2ccccc21 [Phenolphthalein] yielded an Euclidean distance of 1.6.
Compound CS(=O)(=O)Nc1ccc([N+](=O)[O-])cc1Oc1ccccc1 [Nimesulide] has an Euclidean distance of 1.43.
Compound CC1=CC[C@@](O)(C(C)C)CC1 [Terpinen-4-ol] has an Euclidean distance of 0.644.
In the case of CC(C)c1ccc2oc3nc(N)c(C(=O)O)cc3c(=O)c2c1 [Amlexanox], the Euclidean distance is reported as 0.725.
With CCCCC(C)(O)C/C=C/[C@H]1[C@H](O)CC(=O)[C@@H]1CCCCCCC(=O)OC (mixture of isomers) [Misoprostol] the Euclidean distance was 1.2.
Compound CS(=O)(=O)c1ccc([C@@H](O)[C@@H](CO)NC(=O)C(Cl)Cl)cc1 [Thiamphenicol] has an Euclidean distance of 1.41.
